Results as given in PubChem BioAssay (NCATS).
Records with an inconclusive call do not appear. Activity calls are given as the source filed them. Calls follow the shape of the dose curve; as a rule, active = well fitted inhibition curve with a large enough effect; inconclusive = small, poorly fitted or top-dose-only effect; inactive = no such curve, though single readings can be large or run the other way. Numbered stars: 1 amine (or outer) side, 2 acyl side, 3 side chain; on linkers, the order of the positions; unused ones are H or OH. Square brackets hold non-standard residues; d marks the D form. Peptide text beside a SMILES is read from it. ξ: configuration not given here. X4 = O=C(C1CC2(c3ccc(O)cc3)c3ccccc3NC2N1[*:1])[*:2]; ξW = NC(Cc1c[nH]c2ccccc12)C(=O)O; ξY = NC(Cc1ccc(O)cc1)C(=O)O

assay: qHTS for Hypoxia signaling pathway (HIF-1) antagonists against the NCATS CANVASS Library (AID 1347374); details: HRE-bla ME-180 cells, HIF-1 beta-lactamase reporter, CoCl2; series mostly up to 38.3 µM; activity change, negative = inhibition: at the top concentration; also: nearly all actives have a fitted effect of over 60% in size;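 as to activity change, negative = inhibition: HRE-bla ME-180 cells stimulated with cobalt chloride to stabilize HIF-1alpha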
Text: Natural products and their derivatives continue to be wellsprings of nascent therapeutic potential. However, many laboratories have limited resources for biological evaluation, leaving their previously isolated or synthesized compounds largely or completely untested. To address this issue, the Canvass library of natural products was assembled (https://tripod.nih.gov/canvass), in collaboration with academic and industry researchers, for quantitative high-throughput screening (qHTS) across a diverse set of cell-based and biochemical assays. […] We collected pure natural products to circumvent deconvolution and structure elucidation due to time and resource limitations. The library was formatted into 1536-well plates and evaluated in 50 qHTS (in an 11-pnt concentration series) bioassays with broad scope of disease-relevant mechanisms. The resulting data set from 50 different assays was then systematically analyzed to identify overall trends and specific natural products with interesting biological activities. Reported herein are the results of each individual qHTS and their corresponding assay protocol. During hypoxic conditions, the cellular responses are regulated in large part through the activation of the heterodimeric transcription factor called hypoxia-inducible factor-1 (HIF-1). The assay used is a beta-lactamase reporter gene under control of the hypoxia responsive element (HRE) that has been stably integrated into ME-180 cells. This assay identifies inducers of the HIF-1-signaling pathway. The cytotoxicity of the compound library against HRE-bla ME-180 cell line was tested in parallel by measuring cell viability using CellTiter-Glo assay (Promega, Madison, WI) in the same assay wells. The compounds were also tested for auto fluorescence that may interfere with the biological target readout resulting in potential false positives and/or negatives. National Center for Advancing Translational Sciences (NCATS), Rockville, MD National Institute of Health (NIH), Bethesda, Maryland
HIF-1 antagonist assay protocol: 1. HRE-bla ME-180 cells were dispensed at 2,000 cells per well in 5 uL of assay medium containing 0.5% dialyzed FBS into black wall/clear-bottom 1536-well plates using a Multidrop Combi (Thermo Scientific, Waltham, MA) dispenser. 2. After the assay plates were incubated at 37C and 5% CO2 for 5 hrs, 23 nL of compounds dissolved in DMSO, positive controls or DMSO only was transferred to each well of the assay plate using a Pintool station (Kalypsys, San Diego, CA). 3. One microliter of 60 uM CoCl2 (which enhance the stability of HIF-1alpha) or 1 uL of assay medium was added to the wells using BioRAPTR dispenser. 4. The assay plates were then incubated at 37C and 5% CO2 for 17 hrs. 5. One microliter of CCF4 dye was added the assay plate and incubated at room temperature for 2 hours. 6. The fluorescence intensity was obtained using the EnVision (PerkinElmer, Shelton, CT) plate reader using a 405 nm excitation, and 460 and 530 nm emission filters. 7. To assess cell viability (and for data normalization), 4uL of CellTiter-Glo (Promega) was added to the assay plate using the BioRAPTR dispenser and incubated at room temperature for 30 min. 8. Luminescence signal was obtained using the ViewLux microplate reader (PerkinElmer) using a clear emission mirror, and a 15 sec exposure time, 1x binning settings.
% is scaled to controls: 0 for no effect and ±100 for the full control effect; potency is read from the fitted curve at half-maximal effect.

Structure (SMILES)	activity change, negative = inhibition	Potency
O=C(O)CC1OCc2c(O)cccc21 (stereo not given)	1.72% (inactive)	
O=C1CC(c2cc(O)cc(O)c2)Oc2cc(O)ccc21 (stereo not given)	-15.3% (inactive)	
O=Cc1ccc2n1C[C@@]1(C[C@H](O)[C@@H](CO)O1)OC2	-5.94% (inactive)	
C[C@]12CC[C@]3(C1)[C@H](CC2=O)CC(OC(=O)c1ccccc1)[C@H]1[C@@](CO)(C(=O)O)CCC[C@@]13C (stereo not given in full)	28.3% (inactive)	
CC1C(=O)C23CCC1C[C@@]21O[C@H]2C(C)(C)C=CC(=O)[C@@]23COC1=O (stereo not given in full)	12.4% (inactive)	
CC[C@H](C)[C@H](NC(=O)C(Cc1ccc(O)cc1)NC(=O)C(Cc1c[nH]c2ccccc12)NC(=O)[C@H](C)N)C(=O)N1C(C(=O)NC(Cc2ccc(O)cc2)C(=O)O)CC2(c3ccc(O)cc3)c3ccccc3NC12 (stereo not given in full) (H-A[ξW][ξY]I[X4][ξY]-OH)	1.97% (inactive)	
CN1CCc2cc3c(c4c2[C@H]1[C@@H](O)c1ccccc1-4)OCO3		11.8 µM (active)
O=C1c2c(O)cc(O)cc2O[C@@H](c2ccc(O)cc2)[C@@H]1c1c(O)cc(O)c2c(=O)cc(-c3ccc(O)c(O)c3)oc12	60.5% (inactive)	
CC1(C)CCC[C@]2(C)[C@@H]1CC[C@@]13C[C@@H](CC[C@H]12)C(C)(O)C3 (stereo not given in full)	-3.89% (inactive)	
O=Cc1ccc2n1C[C@@]1(OC2)O[C@H](CO)[C@@H](O)[C@@H]1O	4.23% (inactive)	
C1=C2CCCN[C@@H]2[C@@H]2CCN3CCCC[C@@H]3[C@H](C1)C2	5.66% (inactive)	
C[C@@H]1C(=O)[C@]23CC[C@H]1C[C@]21O[C@H]2C(C)(C)C=CC(=O)[C@]23COC1=O	6.96% (inactive)	
C[C@@H]1C[C@H]2C[C@]3(CCCCN3C)[C@@H]3C[C@H]2[C@H](C1)N(C)C3	3.79% (inactive)	
C/C(=C\[C@H](C)C(=O)CCCC1CC(=O)NC(=O)C1)C(O)[C@@H](C)[C@H](O)C/C=C/CC/C=C/C(=O)O (stereo not given in full)	-2.85% (inactive)	
C=C1C(=O)O[C@H]2C[C@H](C)[C@@H]3CC(=O)C(C)=C3[C@H](O)[C@H]12		7.47 µM (active)
CC(=O)NC[C@@H]1O[C@H](CC/C=C(C)/C(C)=C/C=O)[C@H](C)C[C@H]1O	10.7% (inactive)	
C/C(=C\[C@H](C)C(=O)CCCC1CC(=O)NC(=O)C1)[C@@H]1OC(=O)/C=C/CC/C=C/C[C@@H](O)[C@@H]1C		1.06 µM (active)
C=C1C(=O)O[C@H]2[C@H]1CC/C(CO)=C\CC[C@@]1(C)O[C@@H]21		4.72 µM (active)
C=CC(C)(C)C(=O)[C@@H](C)[C@@H]1CC[C@](C)(C=C)O1	-4.25% (inactive)	
CO[C@@H]1[C@H](O)[C@@H](C)O[C@@H](OC[C@@H]2C(C)OC(=O)/C=C/[C@H](C)C(O[C@@H]3O[C@H](C)CC4(OC(=O)O[C@@H]4C)C3O)[C@@H](C)CC(C)C(=O)CC[C@H]3OC23)[C@@H]1OC (stereo not given in full)	4.68% (inactive)	

Structure (SMILES)	activity change, negative = inhibition	Potency
COc1ccc(CCCc2cc(O)c(OC)c(O)c2)c(O)c1O	3% (inactive)	
COc1ccc([C@@H]2c3cc(OC)c(OC)cc3C(=O)[C@H](C)C2C)cc1OC (stereo not given in full)	9.63% [at 7.64 µM] (inactive)	
CC(O)/C=C/C1(O)C(C)(C)CC(O)CC1(C)O (stereo not given)	-14.2% (inactive)	
C=C1C(=O)C[C@H]2C[C@@H]1[C@]2(C)CCC=C(C)C	1.62% (inactive)	
COc1cc(O)c2c3c(c(O)cc(C)c13)C(=O)OC2	-2.7% (inactive)	
C/C=C/c1cc(OC)c2c(c1)[C@@H](C)[C@H](c1ccc(O)c(OC)c1)O2	10.6% (inactive)	
CN1C(=O)[C@]23SS[C@@]1(C)C(=O)N2[C@H]1Nc2ccccc2[C@]1(c1c[nH]c2ccccc12)[C@@H]3O		0.941 µM (active)
C=C1C[C@@]23C=CC(=O)[C@@](C)(CCC(=O)Nc4c(O)ccc(C(=O)O)c4O)C2C[C@@H]1CC3O (stereo not given in full)	0.388% (inactive)	
CS/C=C/C(N)=O	-5.34% (inactive)	
COc1c(O)cc2oc(-c3ccccc3)cc(=O)c2c1O		9.41 µM (active)
Oc1ccc(/C=C2/c3cc(O)cc(O)c3C(c3ccc(O)cc3)[C@H]2c2cc(O)cc(O)c2)cc1 (stereo not given in full)	26.7% (inactive)	
C[C@@]12CCC[C@@](C)(C(=O)O)[C@H]1C[C@@H](O)[C@]13C[C@H]4C[C@H](O[C@@]4(C)C1)[C@@H]23	4.9% (inactive)	
O=Cc1ccc2n1C[C@@]1(C[C@H](O)[C@H](O)CO1)OC2	3.06% (inactive)	
CC12C[C@]3(O)O[C@@H](O1)[C@]1(COC(=O)c4ccccc4)[C@@H]3CC21OC1OC(CO)C(O)C(O)C1O (stereo not given in full)	1.75% (inactive)	
CN1CC[C@]2(c3cccc4c3N[C@@H]3N(C)CC[C@]43[C@@]34CCN(C)[C@@H]3Nc3ccccc34)c3ccccc3N[C@H]12		14.9 µM (active)
CC1C(=O)C23CCC1C[C@]21O[C@@H]2C(C)(C)C=CC(=O)[C@@]23COC1=O (stereo not given in full)	2.58% (inactive)	
O=c1cc(-c2ccc(O)c(O[C@@H]3O[C@H](CO)[C@@H](O)[C@H](O)[C@H]3O)c2)oc2cc(O[C@@H]3O[C@H](CO)[C@@H](O)[C@H](O)[C@H]3O)cc(O)c12	-5.91% (inactive)	
C[C@@H](O)[C@H]1OC(=O)C=C2[C@]3(C)[C@H]4[C@H](OC(=O)[C@@]4(C)[C@@H](O)[C@H]4O[C@H]43)[C@H]3O[C@@]231		1.49 µM (active)
CCC[C@@H](C)/C=C(\C)[C@H](O)[C@H](C)/C=C/CC[C@@H](O)[C@H](C)[C@H](O)[C@H](C)[C@H](O)[C@H](C)[C@H]1O[C@H]([C@H](C)C(=O)O)CC[C@@H]1C		2.98 µM (active)
C[C@@H]1C(=O)[C@]23CC[C@H]1C[C@]21O[C@H]2C(C)(C)C=CC(=O)[C@@]23COC1=O		23.6 µM (active)
